HP1b chromo inh – HP1-beta chromodomain-methylated histone interaction inhibition; P83916; AlphaScreen HP1-beta / biotin-H3K9me3 peptide binding; Potency, µM (doses to about 114 µM), for the others: at the top dose activity change, negative = inhibition, hits mostly inhibitors; actives 0.56% (n = 390,000); AID 540317; note: nearly all actives have a fitted effect of over 70% in size
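HP1-beta protein (50 nM final) preincubated 30 min at room temperature with biotinylated H3(1-18)K9me3 peptide (50 nM) in PBS pH 7.4, 0.01% Tween-20, then compound added for 30 min. AlphaScreen streptavidin donor/nickel chelate acceptor beads (10 ug/mL final), 30 min dark, luminescence read.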
BAZ2B block – blocks human BAZ2B; actives 4.4% (n = 360,000); Potency, µM (series often up to 114 µM), for the others: top-dose activity change, negative = inhibition, actives largely listed as inhibitors; AID 504333; Q9UIF8; AlphaScreen BAZ2B-H3K14Ac peptide displacement; note: % is set by controls: 0 for no effect and ±100 for the full control effect; nearly all actives have a fitted effect of over 60% in size
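Inhibition is scored as reduced AlphaScreen emission. The BAZ2B/b-H3(5-23)K14Ac complex (50 nM each) in PBS pH 7.4, 0.01% Tween-20 meets compound (up to 110 uM) for 30 min at RT before bead addition.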
JMJD2A Tudor – JMJD2A Tudor domain (human) inhibition. Potency, µM (titrated, usually from 114 µM), without a hit: at the top dose activity change, negative = inhibition, most hits filed as inhibitors. actives 4.4% (n = 390,000). O75164. AlphaScreen JMJD2A-Tudor / H3K4me3 peptide binding; note: % is set by controls: 0 for no effect and ±100 for the full control effect; nearly all actives have a fitted effect of over 50% in size
Target sequence (O75164 whole entry, looked up, the tested form may be a part): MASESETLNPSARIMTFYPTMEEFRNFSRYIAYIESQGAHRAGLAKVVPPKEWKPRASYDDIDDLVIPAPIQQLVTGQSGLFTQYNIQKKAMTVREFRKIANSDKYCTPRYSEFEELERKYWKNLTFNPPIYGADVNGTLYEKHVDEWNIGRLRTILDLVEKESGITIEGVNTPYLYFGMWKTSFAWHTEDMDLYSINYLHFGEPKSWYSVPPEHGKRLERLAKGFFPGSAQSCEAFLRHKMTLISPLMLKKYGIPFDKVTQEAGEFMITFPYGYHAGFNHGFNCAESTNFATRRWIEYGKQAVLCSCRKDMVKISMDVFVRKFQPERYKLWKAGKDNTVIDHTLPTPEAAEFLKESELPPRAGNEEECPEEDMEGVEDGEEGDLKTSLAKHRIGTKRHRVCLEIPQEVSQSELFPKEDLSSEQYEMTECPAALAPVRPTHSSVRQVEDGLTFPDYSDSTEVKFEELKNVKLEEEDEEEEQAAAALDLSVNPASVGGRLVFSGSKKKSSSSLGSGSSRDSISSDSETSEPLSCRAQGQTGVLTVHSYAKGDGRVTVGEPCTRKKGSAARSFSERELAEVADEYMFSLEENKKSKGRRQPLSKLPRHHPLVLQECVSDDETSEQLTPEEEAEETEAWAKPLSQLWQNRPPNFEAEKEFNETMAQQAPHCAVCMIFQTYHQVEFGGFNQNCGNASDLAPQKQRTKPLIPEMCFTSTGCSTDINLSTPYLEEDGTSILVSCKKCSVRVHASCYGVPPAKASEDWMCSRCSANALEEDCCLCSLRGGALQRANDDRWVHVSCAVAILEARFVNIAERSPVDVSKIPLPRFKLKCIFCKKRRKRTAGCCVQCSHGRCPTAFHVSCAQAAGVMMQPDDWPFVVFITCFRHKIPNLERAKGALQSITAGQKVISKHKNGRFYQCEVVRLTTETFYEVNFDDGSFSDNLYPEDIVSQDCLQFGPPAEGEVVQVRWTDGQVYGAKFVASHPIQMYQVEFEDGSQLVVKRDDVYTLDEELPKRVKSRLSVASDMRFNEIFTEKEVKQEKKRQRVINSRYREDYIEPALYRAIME
L3MBTL1 inh – blocks human L3MBTL1; AlphaScreen L3MBTL1–H3K9me1 peptide binding; Potency, µM (titrated, usually from 57.1 µM), without a hit: top-dose activity, negative = inhibition, actives largely listed as inhibitors; actives 0.66% (n = 230,000); note: % is set by controls: 0 for no effect and ±100 for the full control effect; nearly all actives have a fitted effect of over 60% in size
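Read-out is AlphaScreen signal from streptavidin donor and nickel chelate acceptor beads (10 ug/mL final each) bridging L3MBTL1 (50 nM) and biotinylated K9-monomethylated H3(1-15) peptide (75 nM), after 30 min compound exposure at room temperature.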
VDR inhibitor – inhibitors of human vitamin D receptor. Potency, µM, inactives show max response, negative = inhibition, usual class: inhibitors. VDR-SRC2-3 peptide fluorescence polarization, 2 h. actives 0.93% (n = 400,000); note: % is set by controls: 0 for no effect and ±100 for the full control effect
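Signal is fluorescence polarization, reporting how far test compounds block the interaction of VDR with the SRC2-3 coregulator peptide after a 2 h room-temperature incubation.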
PLK1 PBD block – PLK1 (human) polo-box domain binding inhibition | Potency, µM, for inactives: max response, negative = inhibition, actives largely listed as inhibitors | P53350 | AID 720504 | Plk1 PBD binding of FITC phosphopeptide, fluorescence polarization | actives 2.8% (n = 360,000); note: series mostly up to about 57 µM; % is set by controls: 0 for no effect and ±100 for the full control effect; nearly all actives have a fitted effect of over 65% in size
An asterisk follows results filed as active; ? = inconclusive; . = no result shown; ! = not confirmed by another sample; [ ] = another dose, or the depositor's remark. Most compounds without a hit are left out; they make up all but 6.9% or so of the library. Calls come from the whole dose curve; as a rule, active = well fitted curve in the direction sought with a large enough effect; inconclusive = small, poorly fitted or top-dose-only effect, or another doubt; inactive = no such curve, though single readings can be large; an effect the other way counts as inactive or inconclusive. Potency is the fitted concentration of half-maximal effect.

SMILES | HP1b chromo inh | BAZ2B block | JMJD2A Tudor | L3MBTL1 inh | VDR inhibitor | PLK1 PBD block
CC(NC(=O)Nc1ccccc1O)(C(F)(F)F)C(F)(F)F | -16% | 6% | -31%[11.4 µM] | 1% | 10% | 27µM*
C=CCN1C(=O)N/C(=C/c2ccc(N3CCOCC3)o2)C1=O | . | 1% | . | 1% | . | .
O=C(c1cccc(F)c1)N1CCC(c2c[nH]c3ccccc23)(c2c[nH]c3ccccc23)CC1 | 13% | 0% | -22% | . | 10% | .
CCN(CCO)Cc1cn[nH]c1-c1ccc(C)c(C)c1 | ? | 56µM* | 3.5µM* | 3% | -7% | -2%
CCCCCCCCCCCCC/C=C\[C@@H](O)[C@H](CO)NC(C)=O | . | . | . | . | 10% | .
N#C/C(=N\Nc1ccc(S(=O)(=O)N2CCOCC2)cc1)C(N)=S | ? | ? | ? | -12% | -20% | ?
CCCCNC(=O)c1ccc2nc(-c3ccco3)c(-c3ccco3)nc2c1 | ? | 50µM* | 25µM* | 32µM* | 79µM* | 21µM*
CCOC(=O)c1[nH]nc(-c2cc(CC)c(O)cc2O)c1-c1cscn1 | 26% | ? | 89µM* | -6% | -7% | 1%
Cc1cc(C(=O)C(C)Cl)c(C)n1Cc1ccco1 (stereo not drawn) | ? | ? | 50µM* | -30% | -10% | 21µM*
COc1cccc(CNC(=O)c2ccc3nc(-c4ccc(F)cc4)c(-c4ccc(F)cc4)nc3c2)c1 | 15% | -11% | -24% | . | -7% | .
N=c1c2c(ncn1-c1ccccc1)Oc1ccc3ccccc3c1C2c1ccc2c(c1)CCO2 (stereo not drawn) | . | . | 35µM* | . | . | .
Cc1cccc(N=C2NC(=O)/C(=C/c3cccn3C)S2)c1C | -16% | 32µM* | ? | -7% | 10% | -6%
C=CCc1ccc(OCCCNC2CCCC2)c(OC)c1 | ? | . | 79µM* | . | 10% | 2%
CCc1cccc(C)c1NS(=O)(=O)c1ccc2c(c1)CC(C)N2C(=O)C1CC1 (stereo not drawn) | 22% | -15% | -17% | . | 6% | .
CNCCOc1ccccc1-c1ccccc1 | -58% | ? | 3.5µM* | . | -3% | -12%
C=CCn1c(SCCN)nnc1-c1cccc(S(=O)(=O)N2CCOCC2)c1 | 22% | . | 14µM* | . | -23% | -4%
COc1ccc(C(=O)N2CCC3(CCN(Cc4ccccc4)CC3)CC2)cc1 | . | . | . | . | 0% | .
CNC(=S)N(CCc1c(C)[nH]c2ccc(C)cc12)Cc1ccco1 | -19% | 50µM* | ? | 0% | -11% | -6%
CSc1ccc(C2c3c(oc4ccc(F)cc4c3=O)C(=O)N2c2ccc(C)cn2)cc1 (stereo not drawn) | 34% | -1% | 3% | . | 3% | .
O=C(O)c1cccnc1SCc1cn2cc(Br)ccc2n1 | 5% | ? | -23%[11.4 µM] | -1% | ? | 12µM*
C=CCn1c(-c2ccc(F)cc2)n[nH]c1=S | 26% | -23% | 7.1µM* | . | -3% | -13%
CCCCC(=O)NC(c1ccc(N(C)C)cc1)c1ccc2cccnc2c1O (stereo not drawn) | ? | 20µM* | 18µM* | ? | -27% | 27µM*
Cc1ccccc1OCc1ccc(-c2nc(C#N)c(N3CCN(c4cccc(Cl)c4)CC3)o2)o1 | 32% | -15% | -23% | . | -2% | .
COc1cccc(CCC(=O)N(C)C2CCCN(Cc3ccccc3F)C2)c1 (stereo not drawn) | 10% | -4% | -14% | 2% | -10% | -14%
C/C(=N\NC(=O)COc1ccccc1[N+](=O)[O-])c1cccc(NC(=O)c2ccncc2)c1 | 60% | ? | -22% | . | 6% | -2%
SMILES | HP1b chromo inh | BAZ2B block | JMJD2A Tudor | L3MBTL1 inh | VDR inhibitor | PLK1 PBD block
CC(=O)n1cc(N(C(=O)CCl)c2ccc([N+](=O)[O-])cc2)c2ccccc21 | 2% | -33% | -30% | -8% | 22µM* | -24%
Cc1cccc(C)c1NC(=O)C(c1ccccc1F)n1c(=O)c(-c2ccccc2)nc2ccccc21 (stereo not drawn) | . | . | . | . | . | 0%
CCN1CCN(c2nc3ccccc3nc2C(C#N)C(=O)OC2CCCCC2)CC1 (stereo not drawn) | -23% | ? | ? | -4% | -11% | -14%
CCN(CC)S(=O)(=O)c1cccc(C(=O)N/N=C/c2ccccn2)c1 | 11% | 56µM* | ? | -5% | -9% | 2%
Cc1c(C(=O)Nc2ccc(F)c(Cl)c2)sc2nc3n(c(=O)c12)CCC3 | 40% | -13% | -12% | . | 9% | .
NNC(=O)CN1C(c2ccccc2Br)=Nc2ccc(Br)cc2C1c1ccccc1 (stereo not drawn) | 20% | ? | -31% | ? | 71µM* | -10%
COc1cc(CO)ccc1OCC(=O)Nc1ccc(Br)cc1 | 38% | -5% | -23% | 5% | -1% | -11%
Cc1ccc(/C=C2/SC(=S)N(c3ccc(S(=O)(=O)Nc4nccs4)cc3)C2=O)cc1 | ? | ? | ? | . | 0% | ?
CN(CC(=O)NCc1ccccn1)S(=O)(=O)c1cc(Cl)ccc1Cl | -11% | 8% | -10% | -2% | -10% | -8%
Oc1ccc(Cl)cc1-c1cc(-c2ccco2)[nH]n1 | 7.9µM* | 40µM* | -36%[11.4 µM] | -20% | -14% | 5.3µM*
N[C@H](CC(=O)O)C(=O)O | . | . | . | . | 1% | .
O=C(Cc1ccccc1)NC1CCN(Cc2ccccc2)CC1 | 46% | -15% | -9% | 7% | -1% | -7%
COc1ccc(-c2c3c(=O)n(C)c(=O)n(C)c3cn2C2CCCCC2)cc1 | ? | 50µM* | ? | . | 10% | -15%
CC(=O)Nc1ccc(N2C(=O)c3cccc4c(O)ccc(c34)C2=O)cc1 | 16% | 50µM* | ? | . | -11% | 4.7µM*
COc1ccc(/C=N/NC(=O)CN(c2ccc(OC)cc2)S(=O)(=O)c2ccccc2)cc1 | 22% | 0% | ? | . | -17% | 27µM*
CCOC(=O)C(NC(C)=O)(Nc1ccc(S(=O)(=O)Nc2cc(C)on2)cc1)C(F)(F)F (stereo not drawn) | 25% | -2% | -9% | 8% | 20% | -9%
Cc1ccc(NS(=O)(=O)c2cccc(C(=O)Nc3cccnc3)c2)c(C)c1 | 5% | . | -25% | 0% | 7% | -14%
Cn1cnc([N+](=O)[O-])c1S(=O)(=O)Oc1ccccc1 | 16%[57 µM] | . | -6% | . | 25µM* | ?
COC(=O)c1ccc(CSc2ccc3nnc(-c4cccc(F)c4)n3n2)o1 | ? | -2% | 89µM* | 11% | -29% | ?
COc1ccc(C(=O)Nc2nc(CC(=O)NCCc3ccccc3)cs2)cc1 | 16% | -6% | -18% | -8% | -3% | -7%
Cc1ccc(NC(=O)N2CCc3c(sc4c3CCCC4)C2c2ccccc2)cc1F (stereo not drawn) | 24% | -38% | -6% | . | -6% | .
O=C(CSc1nc2ccccc2c2nc(-c3ccccc3)nn12)Nc1ccc(F)cc1 | 42% | -5% | -22% | . | 6% | .
O=C(O)c1ccc(Nc2cc(Cl)c3nonc3c2[N+](=O)[O-])cc1 | 7% | -29% | -14% | 3% | 20µM* | 4.7µM*
CCn1ncc(Cl)c1C(=O)NC(C)c1ccccc1 (stereo not drawn) | 37% | 4% | -7% | 8% | -4% | -6%

Bioassay records as filed in PubChem.
